Here are results for 40 molecules from PubChem BioAssay (Tox21).

Each structure is given as a SMILES string. Active and inactive are the calls of the source. Calls follow the shape of the dose curve; as a rule, active = well fitted curve in the direction sought with a large enough effect in the repeat runs; inconclusive = weak or mixed curves; inactive = flat fitted curve, though single readings scatter.

This test can be described thus: qHTS assay to test for compound auto fluorescence at 460 nm (blue) in HEK293 cell free culture (AID 720681). To be noted: cell-free medium, autofluorescence 405/460 nm (blue); series mostly up to 91.3 µM. An excerpt: U.S. Tox21 Program National Center for Advancing Translational Sciences [NCATS] NIH Chemical Genomics Center [NCGC] U.S. Environmental Protection Agency [EPA] National Institutes of Environmental Health Sciences [NIEHS] National Toxicology Program [NTP] U.S. Food and Drug Administration [FDA] Tox21 Assay Overview: Compound auto fluorescence often interferes with screening of the compound library against various biological targets and signaling pathways. Some of these compounds may have fluorophoric properties. Such properties may interfere with the assay outputs resulting in false positives and/or negatives. To decrease such complications and ensure the compound activities are relevant in terms of biological response, the Tox21 10K compound library was screened for auto fluorescence. From the fluorophores used as reporter signals in our screening assays, the auto fluorescence equivalencies of compounds against three fluorophores have been evaluated: Triamterene, Fluorescein and Rose Bengal sodium for blue, green and red fluorescence, respectively. The fluorescence intensities were measured using Excitation/Emission wavelengths at 405/460nm, 485/535nm and 540/590nm for blue, green and red labels, respectively. This assay includes the blue fluorescence data.
Tox21 Assay Protocol Summary: 5 uL of culture medium (DMEM containing 10% FBS) per well was dispensed into black wall/clear bottom 1536-well plates using a Multidrop Combi Dispenser (ThermoFisher Scientific, Waltham, MA). After 23 nL compound or DMSO vehicle was transferred into assay plate by a pintool work station (Kalypsys, San Diego, CA), fluorescence intensities in the assay plates were measured by an Envision (PerkinElmer, Shelton, CT) plate reader using three labels for measuring blue, green and red fluorescence at […] 460, 535 and 590nm respectively.
For orientation: Quantitative high-throughput screening tests each substance at several concentrations.
As for `Nc1cccnc1`, the molecule was classed as inactive.
As to `Nc1c(Cl)cc([N+](=O)[O-])cc1Cl`, the molecule was called inactive.
Consider `O=S(=O)(Oc1ccc(Cl)cc1)c1ccc(Cl)cc1`, for which the molecule was classed as inactive.
With `C=CCc1ccc(OC)cc1` the entry was “inactive”.
With `CCN(N=O)C(N)=O` the entry was “inactive”; with `CC(C)Oc1cc(-n2nc(C(C)(C)C)oc2=O)c(Cl)cc1Cl`, “inactive”.
Take `CCC(C)(C)c1ccc(O)cc1`: the molecule was called inactive.
With `Cc1ccc(OP(=O)(Oc2ccc(C)cc2)Oc2ccc(C)cc2)cc1` the entry was “inactive”.
Consider `Nc1ccc(-c2ccc(N)c(N)c2)cc1N`, for which the molecule was classed as inactive.
With `Cc1ccc2c(c1N)C(=O)c1ccccc1C2=O` the entry was “inactive”.
Consider `CCCCCCCCOC(=O)c1ccccc1C(=O)OCCCCCCCC`, for which the result was inactive.
On to `CC(C)NC(C)C`, for which the result was inactive.
The value for `CCOC(=S)S` was “inactive”.
For the molecule `c1ccc(-c2cccc(-c3ccccc3)c2)cc1`, the molecule was classed as inactive.
With `CC(C)(OOC(C)(C)c1ccccc1)c1ccccc1`, the molecule was classed as inactive.
In the case of `Oc1cc(Cl)c(Cl)cc1Cl`, the molecule was classed as inactive.
Regarding `N#CCCCl`, the molecule was called inactive.
With `CCCCCCCCC(=O)NCc1ccc(O)c(OC)c1` the entry was “inactive”; with `COc1ccc(C=O)cc1`, “inactive”.
`C#CCOS(=O)OC1CCCCC1Oc1ccc(C(C)(C)C)cc1` (stereo not given): the outcome was inactive.
In the case of `CCCCCCOC(=O)c1ccccc1C(=O)OCCCCCC`, the result was inactive.
As to `O=C(O)CC[N+](=O)[O-]`, the outcome was inactive.
Turning to `CCOc1cc(C=O)ccc1O`, the molecule was called inactive.
Take `C[C@]12CCC(=O)C(O)=C1CC[C@@H]1[C@@H]2CC[C@]2(C)C(=O)CC[C@@H]12`: the molecule was called inactive.
Take `Oc1ccc(-c2ccccc2)cc1`: the molecule was called inactive.
The value for `c1cc(OCC2CO2)ccc1Cc1ccc(OCC2CO2)cc1` (stereo not given) was “inactive”.
For the molecule `Nc1ccc(Cl)c(Cl)c1`, the outcome was inactive.
Consider `CCCCC(CC)COC(=O)Cl` (stereo not given), for which the call was inactive.
With `CCOP(=S)(OCC)O/N=C(\C#N)c1ccccc1` the entry was “inactive”; with `O=P(O)(O)CCCl`, “inactive”.
On to `COP(=S)(OC)Oc1ccc([N+](=O)[O-])cc1`, for which the molecule was classed as inactive.
As to `CCCCOCCOP(=O)(OCCOCCCC)OCCOCCCC`, the molecule was classed as inactive.
Regarding `Oc1cc(Cl)ccc1Cl`, the molecule was called inactive.
With `C=CCc1ccc2c(c1)OCO2`, the outcome was inactive.
In the case of `O=C(NC(=O)c1c(F)cccc1F)Nc1ccc(Cl)cc1`, the result was inactive.
In the case of `Nc1ccncc1`, the molecule was called inactive.
As to `c1nc[nH]n1`, the outcome was inactive.
As for `O=C1C=CC(=O)C=C1`, the outcome was inactive.
Regarding `O=Cc1ccco1`, the molecule was classed as inactive.
For `NC(=S)Nc1ccccc1`, the molecule was classed as inactive.
